# Inconclusive results are not listed. Values without a mark were called inactive. The source made the active and inactive calls. Calls come from the whole dose curve; as a rule, active = well fitted cell-killing curve with a large enough effect in the repeat runs; inconclusive = weak or mixed curves; inactive = no such curve, though single readings can be large or run the other way.
# Assay: qHTS assay to identify small molecule antagonists of the peroxisome proliferator-activated receptor delta (PPARd) signaling pathway - cell viability counter screen (AID 743213); note: nearly all actives have a fitted effect of over 50% in size
# Conditions: PPARd-bla HEK293H viability, CellTiter-Glo luminescence, 17 h; series mostly up to 62 µM; viability change, negative = cytotoxic: at the top concentration
# From the text: U.S. Tox21 Program National Center for Advancing Translational Sciences [NCATS] NIH Chemical Genomics Center [NCGC] U.S. Environmental Protection Agency [EPA] National Institutes of Environmental Health Sciences [NIEHS] National Toxicology Program [NTP] U.S. Food and Drug Administration [FDA] Tox21 Assay Overview: The peroxisome proliferator-activated receptors (PPARs) are lipid-activated transcription factors of the nuclear receptor superfamily with three distinct subtypes namely PPAR alpha, PPAR delta (PPARd) and PPAR gamma. All these subtypes heterodimerizes with Retinoid X receptor (RXR) and have different physiological functions. […] To identify the compounds that inhibit PPAR-delta signaling, GeneBLAzer PPAR delta UAS-bla HEK293H cell line (Invitrogen, Carlsbad, CA, USA) containing a beta-lactamase reporter gene under the control of an Upstream Activator Sequence (UAS) was used to screen the Tox21 compound library. The cytotoxicity of the Tox21 compound library against the PPARd-bla cell line was tested in parallel by measuring the cell viability using CellTiter-Glo assay (Promega, Madison, WI) in the same wells.
# Tox21 Assay Protocol Summary: PPARd-bla cells were dispensed at 3000 cells/5uL/well in 1536-well black wall/clear bottom plates using a Multidrop Combi (Thermo Fisher Scientific, Waltham, MA) dispenser. After the assay plates were incubated at 37 C and 5% CO2 for 5 h, 23 nL of compounds dissolved in DMSO, positive controls or DMSO only was transferred to the assay plate by a Pintool station (Kalypsys, San Diego, CA), followed by addition of 1ul L165041 (300 nM, final concentration in the wells). The assay plates were incubated at 37 C for 17 h, and then 1 uL of LiveBLAzerTM B/G FRET substrate was added using a Bioraptr Flying Reagent Dispenser (FRD) workstation (Beckman Coulter, Indianapolis, IN, USA). The assay plates were incubated at room temperature for 2 h and fluorescence intensity was measured by an Envision plate reader (PerkinElmer, Shelton, CT). For cell viability readout that measures cytotoxicity, 3 ul/well of CellTiter-Glo reagent was added into the assay plates using a Bioraptr FRD. After 30 min incubation at room temperature, the luminescence intensity in the plates was measured using a ViewLux plate reader (PerkinElmer).
# % is set by controls: 0 for no effect and ±100 for the full control effect; potency is the fitted concentration of half-maximal effect.
SMILES,"viability change, negative = cytotoxic",Potency
Oc1cccc2cc3cccc(O)c3c(O)c12,15.7% [at 80.4 µM],
C/C=C1/C(=O)C[C@H]2[C@@H]3CCC4=CC(=O)CC[C@]4(C)[C@H]3CC[C@]12C,4.18%,
CC(C)=CCOc1ccc(/C=C/C(=O)c2ccc(OCC=C(C)C)cc2OCC(=O)O)cc1,-24%,
CCC(C)Nc1ccc(NC(C)CC)cc1 (stereo not given),,22.3 µM (active)
CCOc1ccc2nc3cc(N)ccc3c(N)c2c1,-0.826%,
CC1=NC(C)OC1C (stereo not given),-19.4%,
OCCCCCCCCCCCCBr,6.58% [at 80.4 µM],
O=C(OCC(COC(=O)c1ccccc1)(COC(=O)c1ccccc1)COC(=O)c1ccccc1)c1ccccc1,4.96%,
COc1ccc(C(=O)/C(Br)=C\C(=O)O)cc1,-14.7%,
O=c1[nH]sc2ccccc12,,17.4 µM (active)
C[n+]1ccn(Cc2ccccc2)c1,1.99%,
CC(=O)OCC(C)OC(C)=O (stereo not given),1.83%,
CC(C)(C)C1CCC(CC2=C(O)c3ccccc3C(=O)C2=O)CC1 (stereo not given),2.31%,
CCCCCCCCCCCCc1ccc(O)cc1,,24.5 µM (active)
CCCCCCCC[P+](CCCCCCCC)(CCCCCCCC)CCCCCCCC,,7.71 µM (active)
Nc1ccccc1O,1.38%,
CCCCCCC[N+](CC)(CC)CCCCc1ccc(Cl)cc1,-27.5%,
N=C1N=C(N)c2ccccc21,-11.3%,
C[n+]1cc2c3c(ccc2c2ccc4cc5c(cc4c21)OCO5)OCO3,,1.84 µM (active)
NNC(=O)c1cccc(C(=O)NN)c1,-8.11%,

SMILES,"viability change, negative = cytotoxic",Potency
Cc1cc(CCN2CCN(c3nsc4ccccc34)CC2)cc2c1NC(=O)CC2(C)C,,19.5 µM (active)
CC(=O)S[C@@H]1CC2=CC(=O)CC[C@]2(C)[C@H]2CC[C@@]3(C)[C@@H](CC[C@@]34CCC(=O)O4)[C@H]12,11.4%,
CCCCCCCCCCCCCCCCCC[N+](C)(C)Cc1ccccc1,,13.9 µM (active)
CC(C)c1ccc2c(c1)CC[C@H]1[C@](C)(CN)CCC[C@]21C,,21.9 µM (active)
O=[N+]([O-])c1cc([N+](=O)[O-])c2ccc(S(=O)(=O)O)cc2c1O,1.2%,
CC(C)(C)C(=O)OCOC(=O)[C@@H]1N2C(=O)[C@@H](NC(=O)[C@H](N)c3ccccc3)[C@H]2SC1(C)C,3.18%,
CS(=O)(=O)CCNCc1ccc(-c2ccc3ncnc(Nc4ccc(OCc5cccc(F)c5)c(Cl)c4)c3c2)o1,,21.1 µM (active)
CCCCCCCCCCCCCCCS(=O)(=O)Oc1ccccc1,0.775%,
CCCN(CCC)c1c([N+](=O)[O-])cc(C(F)(F)F)c(N)c1[N+](=O)[O-],,30.8 µM (active)
CNC(=O)c1ccccc1,5.74%,
Cc1c(C)c2c(c(C)c1OC(=O)CCC(=O)O)CC[C@@](C)(CCC[C@H](C)CCC[C@H](C)CCCC(C)C)O2,-13.3% [at 80.4 µM],
C[C@@H](NCCCc1cccc(C(F)(F)F)c1)c1cccc2ccccc12,,26.6 µM (active)
O=C1c2c(O)ccc(Nc3ccc(CCO)cc3)c2C(=O)c2c([N+](=O)[O-])ccc(O)c21,-7.59%,
Clc1ccccc1C(c1ccccc1)(c1ccccc1)n1ccnc1,-1.98%,
COc1cc(-c2nc(NC(=O)c3cc4cc(C)cc(C)c4n3CC(=O)O)sc2CCC2CCCCC2)c(OC)cc1Cl,,20.1 µM (active)
ON=C1CCCC1,-0.0098% [at 80.4 µM],
C[C@H]1[C@H]2CC[C@H]3[C@@H]4CC=C5C[C@@H](N(C)C)CC[C@]5(C)[C@H]4CC[C@]23CN1C,-1.33%,
CCCCc1oc2ccc(NS(C)(=O)=O)cc2c1C(=O)c1ccc(OCCCN(CCCC)CCCC)cc1,,23.7 µM (active)
Cc1ccc(O)c(C(C)(C)C)c1,,27.5 µM (active)
CCOc1nc2cccc(C(=O)OC(C)OC(=O)OC3CCCCC3)c2n1Cc1ccc(-c2ccccc2-c2nn[nH]n2)cc1 (stereo not given),,17.4 µM (active)

# Source: PubChem BioAssay (Tox21)
